{"source": "ChEMBL document CHEMBL3988442", "about": "“University of Dundee, Small-Polar-MMV Screening Library” (2021)", "note": "The whole screen tested about 48,000 compounds, of which about 13,000 (27%) showed an effect of 50% or more. This is one part of the list."}
{"test_system": "Wolbachia pipientis", "test": "Anti-Wolbachia Cell-Based Screen", "type": "functional", "parameters": "scale not given: in the data most compounds retested in dose-response had high values", "conditions": "5 µM", "units": {"Percent Effect": "%"}}
{"compound": "CC(Cn1cccn1)NC(=O)NCCCN1CCc2ccccc21", "note": "(configuration not stated)", "Percent Effect": -6.742}
{"compound": "Cc1cc(CN(C)C2CCCN(c3cccnn3)C2)on1", "note": "(configuration not stated)", "Percent Effect": -2.461}
{"compound": "COCCc1ncc(CN2CCC3(CCCN(CC4CC4)C3)C2)cn1", "note": "(configuration not stated)", "Percent Effect": 106.1}
{"compound": "O=C(CN1CCOCS1(=O)=O)NCc1ccccc1", "Percent Effect": -2.644}
{"compound": "Cc1nc(C2CCN(C[C@H](C)CO)CC2)cc(N2CCOCC2)n1", "Percent Effect": 2.667}
{"compound": "CCc1cnc(N2C[C@H]3C[C@H](C(=O)NCC(C)C)[C@@H](C2)O3)nc1", "Percent Effect": -2.395}
{"compound": "CC(O)CNC(=O)NCc1cccnc1OC1CCCC1", "note": "(configuration not stated)", "Percent Effect": 3.42}
{"compound": "O=C(c1ccc2c(c1)CCO2)N1CCN(c2ncccn2)CC1", "Percent Effect": 13.67}
{"compound": "Cc1nc(O)c2nnn(C[C@H]3CCCN3C(=O)C(C)(C)C)c2n1", "Percent Effect": 2.685}
{"compound": "c1cncc(COCC2CN(Cc3ccco3)Cc3nccn3C2)c1", "note": "(configuration not stated)", "Percent Effect": 6.885}
{"compound": "O=C(NC1CC1)N1CCCC2(CCNC2=O)C1", "note": "(configuration not stated)", "Percent Effect": -20.05}
{"compound": "CCn1cc(SCC(=O)N2CCCC(O)(CO)C2)c2ccccc21", "note": "(configuration not stated)", "Percent Effect": -16.21}
{"compound": "O=C(CC1CC1)N1CCC2(CC1)CN(c1ncc(F)cn1)CCO2", "Percent Effect": -18.12}
{"compound": "Cc1cc(C)nc(Nc2nccnc2C2CCCN(C(C)C)C2)n1", "note": "(configuration not stated)", "Percent Effect": 76.04}
{"compound": "CC(C)(NC(=O)c1coc(COc2cccc(F)c2)n1)C(N)=O", "Percent Effect": 11.65}
{"compound": "O=C(NCc1ccco1)[C@@H]1CC[C@@H]2[C@@H](CCN2Cc2ccc(F)cc2)O1.O=C(O)C(F)(F)F", "Percent Effect": -0.4343}
{"compound": "O=C(NCc1ccccc1CO)Nc1ccc2c(c1)CCO2", "Percent Effect": 11.78}
{"compound": "Cc1ccc(C(CNC(=O)c2c(C)noc2C(C)C)N(C)C)cc1", "note": "(configuration not stated)", "Percent Effect": 95.03}
{"compound": "Cc1ccc(CN2Cc3cnn(C)c3C(COCC3CC3)C2)o1", "note": "(configuration not stated)", "Percent Effect": 20.07}
{"compound": "Cc1cc(C)n(-c2ccc(NCCNS(=O)(=O)c3ccccc3)nn2)n1", "Percent Effect": 5.574}
{"compound": "CCNc1nc2c(s1)C(=O)CN(C(=O)NCc1ccccc1)C2", "Percent Effect": 105.7}
{"compound": "OC(CNCCn1cccn1)COc1ccc(F)cc1", "note": "(configuration not stated)", "Percent Effect": 3.915}
{"compound": "CN1CC(c2ccccc2)CC12CCN(C(=O)c1cncc(Cl)c1)CC2", "note": "(configuration not stated)", "Percent Effect": 1.146}
{"compound": "O=C1CCCN1CCCN1CCCC(Cn2cncn2)C1", "note": "(configuration not stated)", "Percent Effect": 2.08}
{"compound": "CCn1cc(S(=O)(=O)N2CCCSc3ccccc32)cn1", "Percent Effect": -3.262}
{"compound": "O=C(NCC1CC1)[C@H]1C[C@@H]2CCN(CCc3ccccc3)C[C@H]2O1.O=C(O)C(F)(F)F", "Percent Effect": 16.57}
{"compound": "CCN(CC)C(=O)CN1CCC2(C=Cc3cc(Cl)c(C)cc3O2)CC1", "Percent Effect": 113.1}
{"compound": "Cc1ccc2nc(-c3cnc(N)nc3)c(C)c(C(=O)N(C)C)c2c1", "Percent Effect": 2.177}
{"compound": "NCC1Cc2cc(-c3nccc(N4CCC(O)CC4)n3)cc(Cl)c2O1", "note": "(configuration not stated)", "Percent Effect": -10.94}
{"compound": "Cc1ccc(C)c(-n2ccc3nc(N4CCCC4)ncc3c2=O)c1", "Percent Effect": -2.601}
{"compound": "COc1ncccc1C(=O)N1CCCC1c1nc(-c2ccccc2)n[nH]1", "note": "(configuration not stated)", "Percent Effect": 0.4619}
{"compound": "O=C(NCc1cccnc1)[C@@H]1CC[C@@H]2[C@@H](CCN2c2ncc(F)cn2)O1.O=C(O)C(F)(F)F.O=C(O)C(F)(F)F", "Percent Effect": -0.1893}
{"compound": "COCc1cc(CNc2cnn(CC(F)F)c2)ccc1OC", "Percent Effect": 109.5}
{"compound": "COC(=O)Cc1cccc(NC(=O)Cc2ccon2)c1", "Percent Effect": 4.933}
{"compound": "CC(C1CC1)N(C)C(=O)c1ccc(-n2ncc(C#N)c2N)cc1", "note": "(configuration not stated)", "Percent Effect": 117.6}
{"compound": "CCNC(c1cccnc1)c1ccc(F)c(C)c1", "note": "(configuration not stated)", "Percent Effect": 95.54}
{"compound": "Cc1nn(C)c(N2CCOCC2)c1CNCc1ccoc1C", "Percent Effect": 153.8}
{"compound": "CC(C)c1nnc(NCCS(C)(=O)=O)s1", "Percent Effect": -6.765}
{"compound": "Nc1cc(-c2c[nH]nc2C2CCCCN2C(=O)C2CCCC2)ccn1", "note": "(configuration not stated)", "Percent Effect": 118.9}
{"compound": "CC1(C)[C@H](Cc2cc(CN3CCOCC3)on2)C[C@@H]1NC(=O)C1CCC1", "Percent Effect": 3.49}
{"compound": "Cc1ccccc1CN1CCN(C(C)c2nc(C3CC3)no2)CC1", "note": "(configuration not stated)", "Percent Effect": 114.1}
{"compound": "Clc1ccc(CN2CCOC[C@H](Oc3cccnc3)C2)cc1", "Percent Effect": -8.51}
{"compound": "CCC(CNC(=O)c1cncc(Br)c1)N1CCc2ccccc2C1", "note": "(configuration not stated)", "Percent Effect": 4.86}
{"compound": "OC1(CN2CCCC2)COCCN(c2nnc(-c3ccccc3)s2)C1", "note": "(configuration not stated)", "Percent Effect": -13.1}
{"compound": "CC(C)c1cc2c(O)nc(CSCC(=O)O)nc2s1", "Percent Effect": 30.38}
{"compound": "Cc1noc(C(C)C)c1C(=O)NS(=O)(=O)c1cccnc1", "Percent Effect": -12.13}
{"compound": "Cc1nn(C)c2nc(N3CCCCC3c3ccc(F)cc3)sc12", "note": "(configuration not stated)", "Percent Effect": 106.8}
{"compound": "C[C@H]1C[C@H]2CN(C(=O)c3cccc4c3OCCO4)CC[C@H]2O1", "Percent Effect": 2.231}
{"compound": "O=C(NCCCN1CCC(OC2CCCCC2)CC1)C1CCCC1", "Percent Effect": -7.761}
{"compound": "O=C(NCc1ccco1)[C@H]1C[C@H]2OCC[C@H]2N(C(=O)c2ccco2)C1", "Percent Effect": -11.04}
{"compound": "CCN(C)c1ccc(CNC(=O)CCn2cc(C)cn2)cc1F", "Percent Effect": -2.464}
{"compound": "Cc1cnn(CCNCc2csc(-c3ccc4c(c3)OCO4)n2)c1", "Percent Effect": -11.61}
{"compound": "COCCN1CC(C(=O)N(C)Cc2csc(C)n2)CC1=O", "note": "(configuration not stated)", "Percent Effect": 9.291}
{"compound": "O[C@@H]1C[C@@H](c2nc(-c3ccc(OC(F)(F)F)cc3)no2)N(CC2CC2)C1", "Percent Effect": 9.042}
{"compound": "O=C(c1cnccn1)N1CCC2(CCCN(Cc3ccoc3)C2)C1", "note": "(configuration not stated)", "Percent Effect": 7.611}
{"compound": "CCS(=O)(=O)N1CC(=O)N(Cc2ccccc2OC)CC(O)C1", "note": "(configuration not stated)", "Percent Effect": 89.74}
{"compound": "OC1CCN(Cc2ccc(CNc3ccc(Cl)cn3)cc2)CC1", "Percent Effect": -3.648}
{"compound": "Cn1cccc1-c1cc(C(=O)N2CCCC2C(F)(F)F)[nH]n1", "note": "(configuration not stated)", "Percent Effect": 19.39}
{"compound": "O=C(c1ccc(O)cn1)N1CCOC(c2ccc(Cl)c(Cl)c2)C1", "note": "(configuration not stated)", "Percent Effect": -8.844}
{"compound": "CCn1c(Cn2cncn2)nnc1C1CCN(Cc2ccncc2)CC1", "Percent Effect": -0.7206}
{"compound": "CN(CCC(F)(F)F)C(=O)C1CCCN1C(=O)OC(C)(C)C", "note": "(configuration not stated)", "Percent Effect": 12.15}
{"compound": "CCOC1CC2(CCN(c3cnccn3)CC2)c2ccccc21", "note": "(configuration not stated)", "Percent Effect": 15.96}
